# Compounds with a hit are over-represented: about 21% of the library has one in this group of screens.
# CHX counter = counter-screen for Shiga toxin inhibitors: cycloheximide protein synthesis inhibition | AID 2314 | cell reporter, cycloheximide protein synthesis inhibition counterscreen | 300,000 tested, 12% active | max response, %; in the data active = max response mostly above about 13%, no sharp cut-off; inactive = mostly below about 14%; also: read at 38.3 µM for the half of the compounds with a filed dose; 0% is about no effect
# Pf growth 48h = inhibits P. falciparum growth in the first generation, 48 h; Potency, µM (highest dose often 28.7 µM), inactives show at the highest dose activity change, negative = inhibition, most hits filed as inhibitors; P. falciparum luciferase growth in erythrocytes, 48 h; 310,000 tested, 5.9% active; also: potency is read from the fitted curve at half-maximal effect; % is scaled to controls: 0 for no effect and ±100 for the full control effect
#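 Cell-based growth assay: transgenic P. falciparum expressing firefly luciferase, cultured in red cells within RPMI 1640 containing 0.5% w/v Albumax, 24 mM bicarbonate and gentamycin. A drop in luciferase activity indicates inhibition.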
# HCV inhibitor = inhibitors of hepatitis C virus infection; Huh7.5.1 HCVcc-Cre infection, luciferase reporter, 44 h; Potency, µM (top dose mostly 41.8 µM), inactives show at the highest dose activity change, negative = inhibition, hits mostly inhibitors; 340,000 tested, 3.4% active; also: potency is read from the fitted curve at half-maximal effect; % is scaled to controls: 0 for no effect and ±100 for the full control effect
#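 Reporter virus HCVcc-Cre (~0.5 moi) infects cells exposed to compound; seeding density 1,000 cells/well with 4 h settling beforehand. Luminescence, 15 sec read, taken 44 h post-infection following a 15 min RT substrate incubation.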
# AMA1 RON2 block = AMA1-RON2 (P. falciparum) interaction inhibition; Potency, µM (titrated, usually from 58.2 µM), for the others: at the top dose activity change, negative = inhibition, hits mostly inhibitors; AlphaScreen AMA1-biotinylated RON2 peptide binding; 360,000 tested, 0.2% active; AID 720542;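 also: potency is read from the fitted curve at half-maximal effect; 0% = vehicle wells and -100% = peptide control; nearly all actives have a fitted effect of over 45% in size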
#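 AMA1 (3D7) with his tag at 25 nM final met compounds first, then biotinylated RON2 peptide at 25 nM; detection used donor plus acceptor beads, 10 µg/mL apiece, read by AlphaScreen after 30 min at room temperature.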
# Shiga toxin inh = Shiga toxin inhibition; Vero cells, Shiga toxin protein synthesis inhibition reporter; inhibition, % at 38.7 µM; 290,000 tested, 9.2% active; AID 2315; in the data active = inhibition mostly above about 28%, no sharp cut-off; inactive = mostly below about 43%; also: 0% is about no effect
# Pf growth 96h = inhibits malaria parasite growth, 96 h. P. falciparum luciferase reporter growth, 96 h. Potency, µM (highest dose often 28.7 µM), without a hit: at the highest dose activity change, negative = inhibition, actives largely listed as inhibitors. 320,000 tested, 6.9% active. AID 504834; also: potency is read from the fitted curve at half-maximal effect; % is scaled to controls: 0 for no effect and ±100 for the full control effect
#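 Delayed-death screen, second-generation endpoint: infected erythrocytes, 2% hematocrit, 0.05% parasitemia final; 96 hours at 37 C, 5% CO2; luciferase detection reagent; luminescence decrease equals reduced growth.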
# Numbers without * were called inactive; i = inactive; u = inconclusive; x = no result shown; [ ] = dose if it differs, or a comment. Unless noted, calls follow the shape of the dose curve; as a rule, active = well fitted curve in the direction sought with a large enough effect; inconclusive = small, poorly fitted or top-dose-only effect, or another doubt; inactive = no such curve, though single readings can be large; an effect the other way counts as inactive or inconclusive.
SMILES,CHX counter,Pf growth 48h,HCV inhibitor,AMA1 RON2 block,Shiga toxin inh,Pf growth 96h
COc1ccc(NC(=O)CSc2nc3c(c(=O)n2-c2ccc(F)cc2)SCC3)cc1,-1,-22%,4%,-4%,1,10µM*
Cc1ccc(NC(=O)CSc2nn(-c3ccc(Cl)cc3)c(=S)s2)cc1S(=O)(=O)N(C)C,-2,u,13µM*,41%,-3,u
CC(=O)Nc1ccc2nc(NC(=O)C(Cl)(Cl)Cl)sc2c1,-1,33%,26%,14%,8,u
O=C(c1ccc(CS(=O)c2ccc(F)cc2)o1)N1CCN(C2CCCCC2)CC1 (configuration not stated),-5,1%,3%,2%,-4,u
COc1ccc(NC(=O)CC2C(=O)N(Cc3ccccc3)C(=S)N2CCN2CCOCC2)cc1 (configuration not stated),-3,u,13%,-1%,-12,u
CN(C)CCN(C(=O)CCS(=O)(=O)c1ccccc1)c1nc2c(F)cccc2s1,-2,25%,9%,11%,3,2.6µM*
COc1ccc(-c2nc3c(-c4ccccc4)cnn3cc2C)cc1F,-2,u,-15%,-9%,-6,u
O=[N+]([O-])c1ccc(-c2ccc(S(=O)(=O)N3CCOCC3)cc2)cc1,4,1%,8%,-1%,3,22%
Cc1ccc(Cn2nc(C)cc2C(=O)Nc2ccc(Cl)cc2)cc1,39*,u,-5%,-10%,72*,u
COc1ccc(C(C(=O)NCc2ccccc2)N(C(=O)c2snc(C(N)=O)c2N)C2CCCC2)cc1 (configuration not stated),-2,15µM*,-8%,-3%,12,67%
CCCC(=O)Nc1nnc(-c2ccc3c(c2)OCO3)s1,-1,0%,4%,-9%,-3,84%
O=C(Oc1cc(=O)n2ccccc2n1)c1ccccc1,-2,3%,15%,12%,-1,28%
Cc1ccc(/C(O)=C2\C(=O)C(=O)N(C)C2c2ccc(F)cc2)cc1 (configuration not stated),-2,64%,4%,-5%,-5,u
COc1ccc(NC(=O)c2cc(-c3cc(OC)c(OC)c(OC)c3)nc3ccccc23)cc1OC,8,13µM*,u,-7%,19,u
O=C(Nc1ncc(Cl)cc1Cl)c1c(F)cccc1Cl,21,14%,11%,-5%,66*,15%
COC(=O)c1cc2ccsc2n1Cc1ccccc1F,10,22%,-11%,32%,4,12µM*
COc1ccc(-c2cn3cc(Br)cnc3n2)cc1,25*,53%,6%,32%,23,56%
O=C1CS/C(=C/C(=O)c2cccc(Cl)c2)N1,27*,44%,5%,0%,56,20%
Cc1noc(C)c1COC(=O)c1ccccc1Sc1ccccc1C#N,0,x,u,-1%,-10,12µM*
Cc1ccc(NC(=O)c2ncn(CCCN(C)CCc3ccccn3)n2)cc1C,x,x,-1%[8.37 µM],13%,x,x
CCN(CC)c1c(C)nc2ccc(C(=O)N3CCN(C(=O)c4ccco4)CC3)cn12,x,x,x,15%,x,x
O=C(CSC1=NCCS1)Nc1nc2ccccc2s1,28*,91%,u,36%,81*,-11%
CCS(=O)(=O)N1CCN(c2ccccc2F)CC1,-1,13%,8%,-1%,-17,24%
O=C(Cc1ccccc1)Nc1ccc(C(=O)NCC2COc3ccccc3O2)cc1 (configuration not stated),0,2%,-22%,0%,-7,0%
O=C1CC(c2ccccc2)=C(c2ccccc2)C1c1ccccc1 (configuration not stated),x,x,-18%,-1%,x,x
SMILES,CHX counter,Pf growth 48h,HCV inhibitor,AMA1 RON2 block,Shiga toxin inh,Pf growth 96h
O=C1[C@H]2[C@@H](c3ccc(Cl)cc3)N3C(=O)N(c4cccc(Br)c4)C(=O)[C@@]3(Cc3ccc(Cl)cc3)[C@H]2C(=O)N1C1CCCCC1,3,u,-8%,-9%,14,12µM*
CCCCNC(=O)C(NC(=O)c1ccc2c(c1)OCO2)C(=O)c1ccccc1 (configuration not stated),x,x,x,3%,x,x
Cc1ccc(NC(=O)[C@@H]2O[C@H](CO)[C@H](O)[C@H](O)[C@H]2O)cc1C(F)(F)F,x,x,x,6%,x,x
Cc1cc(NS(=O)(=O)c2ccc(NC(=O)c3oc4ccccc4c3C)cc2)no1,11,16%,6%,30µM*,-31,x
NNC(=O)c1ccc(O)cc1O,30*,8%,4%,7%,76*,-21%
Cc1ccc(C)c(NC(=O)CN(C)C(C)C(=O)N2CC(C)CC(C)C2)c1 (configuration not stated),x,u,14%,29%,x,-25%
COc1ccc(N2CCN(C(CNC(=O)c3cccc(Cl)c3)c3cccnc3)CC2)cc1 (configuration not stated),-2,u,u,-12%,-6,1.9µM*
CC1=C/C(=C\C=C(C#N)C#N)N(C)c2ccccc21,-2,18%,-12%,-17%,-11,4%
Brc1cccc(-c2nc3cccnc3nc2-c2cccc(Br)c2)c1,1,0%,13%,-1%,x,u
O=C(NC1CCCCCCC1)c1ccc(F)cc1,46*,-9%,-2%,-10%,71*,43%
Cc1cccc(C)c1-n1ncc(C(=O)NC2CCCC2)c1C1CCNCC1,0,-9%,2%,-12%,11,8%
CC(=O)Oc1ccccc1C(=O)N(C1CCCCC1)C1CCCCC1,-1,u,u,-3%,-16,-23%
O=C1CN(C(=O)CSc2nnnn2C2CC2)c2ccccc2N1,x,u,19%,-4%,x,u
CCN1CCN(c2ncc(C(=O)N3CCCc4ccccc43)c3ccccc23)CC1,-3,u,u,-7%,-19,12µM*
COc1ccccc1Nc1nc(N)nc(CN2CCN(c3ccccc3)CC2)n1,8,-29%,u,-28%,-16,x
CCN(CC)S(=O)(=O)c1ccc2c(c1)N(CC(=O)Nc1ccc(NC(C)=O)cc1)C(=O)CO2,-2,10%,-8%,-9%,6,u
CCCn1c(SCc2nc3ccccc3s2)n[nH]c1=O,53*,381%,-1%,-4%,90*,i
CC(=O)N/N=C\c1ccccc1OC/C=C/c1ccccc1,22*,3%,x,14%,93,u
COCc1c(C(=O)Nc2nc(C)cs2)oc2ccccc12,25*,16%,u,4%,44*,43%
Cc1cccc(C)c1-n1nnnc1C1(C)CCC(=O)N1Cc1cccc(C(F)(F)F)c1 (configuration not stated),x,x,x,-8%,x,x
CCCCn1c(SCc2nc3ccccc3s2)nc2ccccc2c1=O,-3,2%,u,11%,-10,0%

# Source: PubChem
